Legend:
Test in all cases: DAPPL (digital affinity profiling via proximity ligation, sequencing); 10 mM Tris-HCl pH 7.5, 50 mM NaCl, 1 mM DTT, 4% glycerol, room temperature, 30 min; GST-TFs on glutathione beads, 16-mer random dsDNA library, 0.1% formaldehyde crosslink after washing; high values mean tight binding
Settings in all cases: protein: recombinant; tags: N-terminal GST; dsDNA, one strand shown
ELK1 = target: T1, ELK1 (Homo sapiens, UniProt P19419 1-428)
T1 sequence: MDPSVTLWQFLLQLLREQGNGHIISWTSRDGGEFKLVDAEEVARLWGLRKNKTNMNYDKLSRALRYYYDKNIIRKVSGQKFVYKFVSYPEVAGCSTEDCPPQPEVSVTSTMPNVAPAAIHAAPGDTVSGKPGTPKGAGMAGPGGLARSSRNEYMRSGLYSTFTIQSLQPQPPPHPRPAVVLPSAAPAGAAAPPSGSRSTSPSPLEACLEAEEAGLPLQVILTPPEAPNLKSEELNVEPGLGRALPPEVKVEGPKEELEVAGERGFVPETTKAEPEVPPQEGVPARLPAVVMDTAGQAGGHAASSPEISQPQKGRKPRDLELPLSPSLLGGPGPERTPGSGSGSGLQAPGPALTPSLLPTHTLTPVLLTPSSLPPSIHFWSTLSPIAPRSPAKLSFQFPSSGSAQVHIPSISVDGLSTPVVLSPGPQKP
Procedure, shortened: (§1)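 GST fusions of human transcription factors were expressed in yeast and captured with glutathione beads. Once given DNA barcodes and pooled alongside a tag-only sample, they were incubated for 30 min at room temperature with 200 nmole of a random double-stranded 16-mer DNA library in Tris/NaCl/DTT/glycerol buffer, then washed, crosslinked (0.1% formaldehyde), proximity-ligated, PCR-amplified and sequenced on an Illumina NextSeq500. The binding signal of each hexamer is its read frequency for a factor divided by its frequency for the tag-only sample.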

GABPA = target: T2, GABPA (Homo sapiens, UniProt Q06546 1-454)
T2 sequence: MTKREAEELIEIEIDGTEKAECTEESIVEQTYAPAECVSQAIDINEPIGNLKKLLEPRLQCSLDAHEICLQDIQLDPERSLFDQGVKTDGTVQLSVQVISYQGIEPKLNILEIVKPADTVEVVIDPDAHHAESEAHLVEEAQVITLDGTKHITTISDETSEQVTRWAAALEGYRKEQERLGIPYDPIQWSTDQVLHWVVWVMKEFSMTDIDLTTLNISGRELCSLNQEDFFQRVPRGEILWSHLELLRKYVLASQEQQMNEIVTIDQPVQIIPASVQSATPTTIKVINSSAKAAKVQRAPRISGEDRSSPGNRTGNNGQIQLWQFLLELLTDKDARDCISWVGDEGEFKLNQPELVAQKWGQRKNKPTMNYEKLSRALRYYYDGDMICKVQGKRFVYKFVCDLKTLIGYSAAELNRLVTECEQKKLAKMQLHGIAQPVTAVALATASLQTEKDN
Procedure, shortened: as §1

ERG = target: T3, ERG (Homo sapiens, UniProt P11308 1-479)
T3 sequence: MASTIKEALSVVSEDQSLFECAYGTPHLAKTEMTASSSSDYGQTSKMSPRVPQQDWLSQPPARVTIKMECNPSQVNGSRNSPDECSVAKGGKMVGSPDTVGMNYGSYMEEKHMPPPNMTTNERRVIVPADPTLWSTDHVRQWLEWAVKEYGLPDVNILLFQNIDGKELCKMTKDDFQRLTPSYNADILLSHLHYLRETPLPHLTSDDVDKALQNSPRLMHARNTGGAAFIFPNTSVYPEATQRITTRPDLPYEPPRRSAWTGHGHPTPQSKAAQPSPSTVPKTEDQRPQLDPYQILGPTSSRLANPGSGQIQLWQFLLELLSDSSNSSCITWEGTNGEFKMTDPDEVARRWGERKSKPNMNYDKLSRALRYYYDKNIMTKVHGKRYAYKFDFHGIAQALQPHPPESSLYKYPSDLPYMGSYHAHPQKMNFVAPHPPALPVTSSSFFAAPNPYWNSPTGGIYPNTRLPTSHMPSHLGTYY
Procedure, shortened: as §1

ELF1 = ELF1 (Homo sapiens, UniProt P32519 1-619)
ELF1, sequence (P32519 whole entry): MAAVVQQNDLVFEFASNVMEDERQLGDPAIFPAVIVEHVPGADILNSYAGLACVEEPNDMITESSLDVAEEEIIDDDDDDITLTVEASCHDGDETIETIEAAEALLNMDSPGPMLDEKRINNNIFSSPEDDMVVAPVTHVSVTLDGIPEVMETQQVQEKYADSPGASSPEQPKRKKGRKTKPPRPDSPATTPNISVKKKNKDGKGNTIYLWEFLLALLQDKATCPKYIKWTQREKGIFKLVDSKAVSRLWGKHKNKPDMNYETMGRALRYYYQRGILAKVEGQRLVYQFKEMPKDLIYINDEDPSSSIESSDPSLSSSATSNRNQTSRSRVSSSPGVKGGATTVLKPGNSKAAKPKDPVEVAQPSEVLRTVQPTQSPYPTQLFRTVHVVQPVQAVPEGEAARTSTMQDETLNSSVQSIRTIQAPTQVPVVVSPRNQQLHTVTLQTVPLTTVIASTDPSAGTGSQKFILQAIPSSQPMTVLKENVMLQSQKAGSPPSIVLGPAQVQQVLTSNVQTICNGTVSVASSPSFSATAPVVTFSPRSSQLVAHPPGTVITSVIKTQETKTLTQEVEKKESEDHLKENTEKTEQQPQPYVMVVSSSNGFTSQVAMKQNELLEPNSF
Procedure, shortened: as §1

EHF = target: T4, EHF (Homo sapiens, UniProt Q9NZC4 1-300)
T4 sequence: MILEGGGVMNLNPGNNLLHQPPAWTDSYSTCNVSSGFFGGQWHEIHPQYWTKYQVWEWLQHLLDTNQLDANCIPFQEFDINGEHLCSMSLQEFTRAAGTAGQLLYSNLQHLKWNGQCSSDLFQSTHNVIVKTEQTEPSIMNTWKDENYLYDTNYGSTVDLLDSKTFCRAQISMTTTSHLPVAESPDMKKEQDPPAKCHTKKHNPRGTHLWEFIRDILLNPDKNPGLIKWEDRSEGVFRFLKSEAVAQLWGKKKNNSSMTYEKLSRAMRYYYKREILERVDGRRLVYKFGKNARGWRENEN
Procedure, shortened: as §1

SPIB = SPIB (Homo sapiens, UniProt Q01892 1-262)
SPIB, sequence (Q01892 whole entry): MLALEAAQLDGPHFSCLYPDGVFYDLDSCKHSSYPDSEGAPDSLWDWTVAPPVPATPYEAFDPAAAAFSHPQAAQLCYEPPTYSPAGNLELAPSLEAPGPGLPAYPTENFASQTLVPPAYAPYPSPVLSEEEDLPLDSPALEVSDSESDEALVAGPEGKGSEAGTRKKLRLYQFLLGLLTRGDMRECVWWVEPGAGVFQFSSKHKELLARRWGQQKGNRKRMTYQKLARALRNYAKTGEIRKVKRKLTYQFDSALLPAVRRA
Procedure, shortened: as §1

ELK3 = target: T5, ELK3 (Homo sapiens, UniProt P41970 1-407)
T5 sequence: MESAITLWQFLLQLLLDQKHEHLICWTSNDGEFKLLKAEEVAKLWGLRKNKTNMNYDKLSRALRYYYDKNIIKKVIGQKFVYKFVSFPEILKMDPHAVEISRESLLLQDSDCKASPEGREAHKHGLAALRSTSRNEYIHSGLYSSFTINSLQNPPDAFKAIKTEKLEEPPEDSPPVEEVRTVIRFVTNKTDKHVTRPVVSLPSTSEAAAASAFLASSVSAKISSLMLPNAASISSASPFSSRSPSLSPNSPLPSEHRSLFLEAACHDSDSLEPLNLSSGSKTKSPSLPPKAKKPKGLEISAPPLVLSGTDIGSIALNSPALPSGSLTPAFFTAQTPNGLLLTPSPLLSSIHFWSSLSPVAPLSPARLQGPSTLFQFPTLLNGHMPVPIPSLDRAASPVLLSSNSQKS
Procedure, shortened: as §1

SPIC = target: T6, SPIC (Homo sapiens, UniProt Q8N5J4 1-248)
T6 sequence: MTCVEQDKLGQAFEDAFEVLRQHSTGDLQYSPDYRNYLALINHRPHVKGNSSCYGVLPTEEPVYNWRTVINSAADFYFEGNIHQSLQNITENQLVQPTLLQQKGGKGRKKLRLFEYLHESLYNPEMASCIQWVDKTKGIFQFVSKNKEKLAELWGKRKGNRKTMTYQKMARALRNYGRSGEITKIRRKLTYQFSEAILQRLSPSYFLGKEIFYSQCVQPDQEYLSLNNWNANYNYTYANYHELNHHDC
Procedure, shortened: as §1

ELK4 = target: T7, ELK4 (Homo sapiens, UniProt P28324-2 1-405)
T7 sequence: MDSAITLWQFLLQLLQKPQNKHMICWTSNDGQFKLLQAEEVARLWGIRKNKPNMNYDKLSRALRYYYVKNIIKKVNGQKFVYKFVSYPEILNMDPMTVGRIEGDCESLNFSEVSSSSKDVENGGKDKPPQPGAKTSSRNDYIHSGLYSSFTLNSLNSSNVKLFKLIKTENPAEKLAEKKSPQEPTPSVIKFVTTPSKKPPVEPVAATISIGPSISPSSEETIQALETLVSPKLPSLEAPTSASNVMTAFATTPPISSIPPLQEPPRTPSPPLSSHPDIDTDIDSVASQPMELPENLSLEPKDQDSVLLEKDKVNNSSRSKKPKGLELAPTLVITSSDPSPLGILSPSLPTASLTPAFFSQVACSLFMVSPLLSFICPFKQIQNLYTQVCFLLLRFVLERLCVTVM
Procedure, shortened: as §1

ELF3 = target: T8, ELF3 (Homo sapiens, UniProt P78545 1-371)
T8 sequence: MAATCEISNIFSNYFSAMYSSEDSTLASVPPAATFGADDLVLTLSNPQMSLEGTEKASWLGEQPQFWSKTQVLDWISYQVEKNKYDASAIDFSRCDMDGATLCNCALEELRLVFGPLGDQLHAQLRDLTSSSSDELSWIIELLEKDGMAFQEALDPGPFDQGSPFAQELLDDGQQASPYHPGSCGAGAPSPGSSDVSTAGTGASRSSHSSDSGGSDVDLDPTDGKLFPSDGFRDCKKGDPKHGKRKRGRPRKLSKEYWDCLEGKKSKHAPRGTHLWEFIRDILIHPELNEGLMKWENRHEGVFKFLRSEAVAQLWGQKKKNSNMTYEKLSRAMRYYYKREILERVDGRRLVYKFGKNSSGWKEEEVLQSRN
Procedure, shortened: as §1

ETV1 = ETV1 (Homo sapiens, UniProt P50549 1-477)
ETV1, sequence (P50549 whole entry): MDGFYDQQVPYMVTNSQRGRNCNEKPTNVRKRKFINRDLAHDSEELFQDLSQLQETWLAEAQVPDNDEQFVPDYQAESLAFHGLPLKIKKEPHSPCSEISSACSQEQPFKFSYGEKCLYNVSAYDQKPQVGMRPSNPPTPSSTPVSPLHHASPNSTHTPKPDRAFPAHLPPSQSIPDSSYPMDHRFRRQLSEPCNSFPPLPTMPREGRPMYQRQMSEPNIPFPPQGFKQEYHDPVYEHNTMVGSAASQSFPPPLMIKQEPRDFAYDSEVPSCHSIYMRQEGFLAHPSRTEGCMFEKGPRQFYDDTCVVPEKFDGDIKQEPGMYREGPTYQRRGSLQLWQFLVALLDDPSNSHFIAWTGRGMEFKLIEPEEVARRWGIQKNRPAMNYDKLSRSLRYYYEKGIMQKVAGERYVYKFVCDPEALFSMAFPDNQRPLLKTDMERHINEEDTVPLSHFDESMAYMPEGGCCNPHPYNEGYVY
Procedure, shortened: as §1

ETV3L = target: T9, ETV3L (Homo sapiens, UniProt Q6ZN32 1-361)
T9 sequence: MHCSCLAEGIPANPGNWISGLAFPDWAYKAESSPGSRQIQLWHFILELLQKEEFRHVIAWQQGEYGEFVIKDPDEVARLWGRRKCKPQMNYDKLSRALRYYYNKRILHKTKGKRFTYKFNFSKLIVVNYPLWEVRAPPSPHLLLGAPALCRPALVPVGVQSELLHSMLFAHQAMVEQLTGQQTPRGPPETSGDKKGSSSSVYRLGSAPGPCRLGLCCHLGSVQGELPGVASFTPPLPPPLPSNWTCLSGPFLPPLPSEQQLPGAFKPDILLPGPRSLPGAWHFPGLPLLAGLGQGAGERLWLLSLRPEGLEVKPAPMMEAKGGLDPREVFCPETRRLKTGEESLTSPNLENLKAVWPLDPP
Procedure, shortened: as §1

ETV7 = target: T10, ETV7 (Homo sapiens, UniProt Q9Y603 1-341)
T10 sequence: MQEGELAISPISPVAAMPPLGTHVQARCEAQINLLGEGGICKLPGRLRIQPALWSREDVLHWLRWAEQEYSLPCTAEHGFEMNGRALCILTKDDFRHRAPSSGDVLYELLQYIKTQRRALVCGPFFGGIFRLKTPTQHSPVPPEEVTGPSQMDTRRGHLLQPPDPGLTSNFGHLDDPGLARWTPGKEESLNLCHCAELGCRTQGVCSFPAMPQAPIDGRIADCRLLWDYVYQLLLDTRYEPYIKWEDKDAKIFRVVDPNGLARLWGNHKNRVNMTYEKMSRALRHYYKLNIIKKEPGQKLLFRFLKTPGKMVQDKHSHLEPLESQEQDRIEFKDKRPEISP
Procedure, shortened: as §1

ETV3 = target: T11, ETV3 (Homo sapiens, UniProt P41162-2 1-143)
T11 sequence: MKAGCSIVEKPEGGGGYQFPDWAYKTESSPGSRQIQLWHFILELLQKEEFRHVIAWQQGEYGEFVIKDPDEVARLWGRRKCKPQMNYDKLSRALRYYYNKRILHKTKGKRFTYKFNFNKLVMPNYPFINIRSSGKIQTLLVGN
Procedure, shortened: as §1

ETV6 = ETV6 (Homo sapiens, UniProt P41212 1-452)
ETV6, sequence (P41212 whole entry): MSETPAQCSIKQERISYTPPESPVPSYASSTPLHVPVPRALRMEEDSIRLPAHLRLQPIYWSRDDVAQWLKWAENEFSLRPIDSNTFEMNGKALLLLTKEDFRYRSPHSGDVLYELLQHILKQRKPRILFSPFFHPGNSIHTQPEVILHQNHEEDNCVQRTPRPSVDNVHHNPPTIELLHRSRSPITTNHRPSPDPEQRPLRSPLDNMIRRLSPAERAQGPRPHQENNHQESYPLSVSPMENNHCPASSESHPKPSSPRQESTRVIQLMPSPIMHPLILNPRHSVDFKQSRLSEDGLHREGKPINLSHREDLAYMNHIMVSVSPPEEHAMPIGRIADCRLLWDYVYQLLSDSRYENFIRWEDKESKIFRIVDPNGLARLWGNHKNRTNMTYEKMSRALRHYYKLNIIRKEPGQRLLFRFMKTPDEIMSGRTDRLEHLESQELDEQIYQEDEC
Procedure, shortened: as §1

Q: With TAAAGG as the sequence, how does the binding signal (ELK1) read?
A: 1.03 fold enrichment (6-mer frequency, TF over GST control)

Q: What about the binding signal (GABPA) of the same sequence?
A: 1.03 fold enrichment (6-mer frequency, TF over GST control)

Q: And the binding signal (ERG)?
A: 1.03 fold enrichment (6-mer frequency, TF over GST control)

Q: What about the binding signal (ELF1) of the same sequence?
A: 1.08 fold enrichment (6-mer frequency, TF over GST control)

Q: What about the binding signal (EHF) of the same sequence?
A: 1.12 fold enrichment (6-mer frequency, TF over GST control)

Q: What about the binding signal (SPIB) of the same sequence?
A: 1.03 fold enrichment (6-mer frequency, TF over GST control)

Q: And the binding signal (ELK3)?
A: 1.1 fold enrichment (6-mer frequency, TF over GST control)

Q: What about the binding signal (SPIC) of the same sequence?
A: 1.11 fold enrichment (6-mer frequency, TF over GST control)

Q: What about the binding signal (ELK4) of the same sequence?
A: 1.07 fold enrichment (6-mer frequency, TF over GST control)

Q: And the binding signal (ELF3)?
A: 1.1 fold enrichment (6-mer frequency, TF over GST control)

Q: And the binding signal (ETV1)?
A: 1.03 fold enrichment (6-mer frequency, TF over GST control)

Q: What about the binding signal (ETV3L) of the same sequence?
A: 1.04 fold enrichment (6-mer frequency, TF over GST control)

Q: What about the binding signal (ETV7) of the same sequence?
A: 1.09 fold enrichment (6-mer frequency, TF over GST control)

Q: And the binding signal (ETV3)?
A: 1.09 fold enrichment (6-mer frequency, TF over GST control)

Q: What about the binding signal (ETV6) of the same sequence?
A: 1.07 fold enrichment (6-mer frequency, TF over GST control)

From publication PMC7862700, “An all-to-all approach to the identification of sequence-specific readers for epigenetic DNA modifications on cytosine”
